This is an account of results in article PMC7862700, “An all-to-all approach to the identification of sequence-specific readers for epigenetic DNA modifications on cytosine”.

Test in all cases: DAPPL (digital affinity profiling via proximity ligation, sequencing); 10 mM Tris-HCl pH 7.5, 50 mM NaCl, 1 mM DTT, 4% glycerol, room temperature, 30 min; GST-TFs on glutathione beads, 16-mer random dsDNA library, 0.1% formaldehyde crosslink after washing; high values mean tight binding
Holding throughout (conditions): protein: recombinant; tags: N-terminal GST; dsDNA, one strand shown

The target of assay [1] is T1, FLI1 (Homo sapiens, UniProt Q01543 1-452).
T1 sequence: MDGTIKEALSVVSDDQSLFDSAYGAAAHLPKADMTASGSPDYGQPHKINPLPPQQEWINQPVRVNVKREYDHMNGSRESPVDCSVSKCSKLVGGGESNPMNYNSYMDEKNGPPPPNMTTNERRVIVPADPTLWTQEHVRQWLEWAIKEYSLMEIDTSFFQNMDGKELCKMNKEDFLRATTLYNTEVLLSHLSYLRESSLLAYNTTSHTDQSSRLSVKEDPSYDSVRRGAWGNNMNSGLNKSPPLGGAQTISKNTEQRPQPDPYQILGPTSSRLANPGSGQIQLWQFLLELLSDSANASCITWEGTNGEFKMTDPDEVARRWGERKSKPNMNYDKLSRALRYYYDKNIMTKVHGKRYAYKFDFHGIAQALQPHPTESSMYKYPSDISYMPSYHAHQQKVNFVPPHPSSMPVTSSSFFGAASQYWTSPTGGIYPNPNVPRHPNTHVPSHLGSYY
The method in brief: (§1)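 Human transcription factors fused to GST were expressed in yeast, captured on glutathione beads, given DNA barcodes and pooled with a GST-only negative control. Pools were incubated with 200 nmole of a 16-mer random double-stranded DNA library in Tris/NaCl/DTT/glycerol buffer at room temperature for 30 min. They were then washed, crosslinked with 0.1% formaldehyde, proximity-ligated (BsaI/T4 ligase, 1 h, 37 °C), PCR-amplified and sequenced on an Illumina NextSeq500. Binding signal is each 6-mer's read frequency for a factor divided by its frequency for the GST control.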

Assay [2] deals with T2, ELK1 (Homo sapiens, UniProt P19419 1-428).
T2 sequence: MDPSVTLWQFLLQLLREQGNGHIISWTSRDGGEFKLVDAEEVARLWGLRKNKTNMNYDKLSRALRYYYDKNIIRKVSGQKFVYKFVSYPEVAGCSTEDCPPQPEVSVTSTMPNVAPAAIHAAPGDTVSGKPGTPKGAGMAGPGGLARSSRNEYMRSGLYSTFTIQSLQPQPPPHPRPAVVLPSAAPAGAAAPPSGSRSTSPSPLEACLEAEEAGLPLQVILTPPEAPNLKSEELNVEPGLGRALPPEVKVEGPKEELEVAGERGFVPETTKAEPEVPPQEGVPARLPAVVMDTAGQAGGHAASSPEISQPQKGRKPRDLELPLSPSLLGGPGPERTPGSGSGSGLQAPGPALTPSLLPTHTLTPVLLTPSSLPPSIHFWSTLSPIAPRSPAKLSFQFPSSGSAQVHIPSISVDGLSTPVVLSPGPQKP
A digest of the protocol: as §1

In assay [3] the target is T3, GABPA (Homo sapiens, UniProt Q06546 1-454).
T3 sequence: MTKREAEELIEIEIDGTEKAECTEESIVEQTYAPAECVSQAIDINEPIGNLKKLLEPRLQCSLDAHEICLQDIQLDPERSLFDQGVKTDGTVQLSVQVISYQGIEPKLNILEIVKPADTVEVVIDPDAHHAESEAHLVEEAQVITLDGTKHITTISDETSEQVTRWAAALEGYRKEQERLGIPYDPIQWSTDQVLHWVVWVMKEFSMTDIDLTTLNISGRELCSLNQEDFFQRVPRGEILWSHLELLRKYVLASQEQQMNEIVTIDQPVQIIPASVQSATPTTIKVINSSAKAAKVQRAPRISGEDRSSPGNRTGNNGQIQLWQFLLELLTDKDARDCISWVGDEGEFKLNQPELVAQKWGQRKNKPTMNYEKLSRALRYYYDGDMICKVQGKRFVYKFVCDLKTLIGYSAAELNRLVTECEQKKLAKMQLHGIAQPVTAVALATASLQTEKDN
The method in brief:
as §1

The target in assay [4] is T4, ERG (Homo sapiens, UniProt P11308 1-479).
T4 sequence: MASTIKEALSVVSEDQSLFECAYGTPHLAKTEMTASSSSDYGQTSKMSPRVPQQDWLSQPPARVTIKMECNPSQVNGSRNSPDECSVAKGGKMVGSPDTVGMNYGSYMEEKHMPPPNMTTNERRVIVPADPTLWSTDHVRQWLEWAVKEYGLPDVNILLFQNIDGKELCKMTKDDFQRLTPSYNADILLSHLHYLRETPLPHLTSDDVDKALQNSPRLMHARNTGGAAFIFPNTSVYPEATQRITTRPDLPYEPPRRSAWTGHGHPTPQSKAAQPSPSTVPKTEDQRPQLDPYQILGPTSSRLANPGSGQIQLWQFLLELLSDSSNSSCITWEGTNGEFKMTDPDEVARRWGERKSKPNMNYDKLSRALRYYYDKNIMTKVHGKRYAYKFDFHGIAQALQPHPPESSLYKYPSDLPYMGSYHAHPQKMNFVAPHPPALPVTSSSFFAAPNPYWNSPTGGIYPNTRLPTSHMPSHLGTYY
The method in brief: as §1

Assay [5] addresses ELF1 (Homo sapiens, UniProt P32519 1-619). A digest of the protocol: as §1
For assay [6], the target named is T5, EHF (Homo sapiens, UniProt Q9NZC4 1-300).
T5 sequence: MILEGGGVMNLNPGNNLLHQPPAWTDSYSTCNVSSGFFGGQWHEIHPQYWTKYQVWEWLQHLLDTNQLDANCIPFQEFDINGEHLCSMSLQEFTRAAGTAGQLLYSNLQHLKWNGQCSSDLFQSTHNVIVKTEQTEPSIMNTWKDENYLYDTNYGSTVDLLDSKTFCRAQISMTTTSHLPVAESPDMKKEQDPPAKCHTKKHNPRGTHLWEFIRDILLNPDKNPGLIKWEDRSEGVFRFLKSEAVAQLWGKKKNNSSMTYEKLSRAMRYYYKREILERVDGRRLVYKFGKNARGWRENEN
The method in brief: as §1

Assay [7] addresses SPIB (Homo sapiens, UniProt Q01892 1-262). The method in brief: as §1
The target of assay [8] is T6, ELK3 (Homo sapiens, UniProt P41970 1-407).
T6 sequence: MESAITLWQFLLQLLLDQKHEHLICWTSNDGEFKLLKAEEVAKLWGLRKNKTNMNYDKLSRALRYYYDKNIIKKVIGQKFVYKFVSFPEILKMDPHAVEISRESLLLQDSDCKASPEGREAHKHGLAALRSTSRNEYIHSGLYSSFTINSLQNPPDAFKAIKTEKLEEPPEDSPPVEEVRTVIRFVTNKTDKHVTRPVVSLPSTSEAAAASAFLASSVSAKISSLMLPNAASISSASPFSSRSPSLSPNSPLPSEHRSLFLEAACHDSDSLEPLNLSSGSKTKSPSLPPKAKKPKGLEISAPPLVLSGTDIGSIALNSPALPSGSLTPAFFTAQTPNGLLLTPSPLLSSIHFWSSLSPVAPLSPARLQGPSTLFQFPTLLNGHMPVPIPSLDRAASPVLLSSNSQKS
The method in brief:
as §1

In assay [9] the target is T7, SPIC (Homo sapiens, UniProt Q8N5J4 1-248).
T7 sequence: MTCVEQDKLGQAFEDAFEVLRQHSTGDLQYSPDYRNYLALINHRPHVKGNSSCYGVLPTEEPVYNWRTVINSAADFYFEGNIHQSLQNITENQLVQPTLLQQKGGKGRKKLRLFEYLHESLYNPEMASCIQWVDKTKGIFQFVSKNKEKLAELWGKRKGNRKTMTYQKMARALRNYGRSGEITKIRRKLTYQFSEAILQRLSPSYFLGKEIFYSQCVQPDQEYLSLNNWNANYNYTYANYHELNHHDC
The method in brief:
as §1

In assay [10] the target is ELF4 (Homo sapiens, UniProt Q99607 1-663). A digest of the protocol: as §1
The target of assay [11] is T8, ELK4 (Homo sapiens, UniProt P28324-2 1-405).
T8 sequence: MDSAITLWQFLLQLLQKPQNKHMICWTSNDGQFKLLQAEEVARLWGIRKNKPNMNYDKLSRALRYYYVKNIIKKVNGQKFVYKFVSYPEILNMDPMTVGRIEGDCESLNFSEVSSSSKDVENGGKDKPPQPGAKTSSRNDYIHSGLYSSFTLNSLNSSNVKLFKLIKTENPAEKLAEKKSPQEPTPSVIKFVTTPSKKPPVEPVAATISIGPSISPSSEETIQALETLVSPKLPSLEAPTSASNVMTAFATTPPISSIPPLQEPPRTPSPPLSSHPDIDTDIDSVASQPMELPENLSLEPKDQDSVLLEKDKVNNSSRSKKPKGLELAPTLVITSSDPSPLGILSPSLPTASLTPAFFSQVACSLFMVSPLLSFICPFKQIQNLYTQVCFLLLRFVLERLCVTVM
The method in brief:
as §1

The target in assay [12] is T9, ETV2 (Homo sapiens, UniProt O00321 1-342).
T9 sequence: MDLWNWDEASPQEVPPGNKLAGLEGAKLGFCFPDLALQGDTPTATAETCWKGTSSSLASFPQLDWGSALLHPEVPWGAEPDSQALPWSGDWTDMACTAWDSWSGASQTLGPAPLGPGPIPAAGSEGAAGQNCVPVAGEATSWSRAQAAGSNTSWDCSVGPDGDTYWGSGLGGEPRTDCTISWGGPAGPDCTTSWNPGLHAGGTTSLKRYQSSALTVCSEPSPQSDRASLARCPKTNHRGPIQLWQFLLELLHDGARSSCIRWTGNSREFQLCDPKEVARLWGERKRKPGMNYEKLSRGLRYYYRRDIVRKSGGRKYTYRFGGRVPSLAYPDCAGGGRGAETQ
The method in brief:
as §1

For assay [13], the target named is T10, ELF3 (Homo sapiens, UniProt P78545 1-371).
T10 sequence: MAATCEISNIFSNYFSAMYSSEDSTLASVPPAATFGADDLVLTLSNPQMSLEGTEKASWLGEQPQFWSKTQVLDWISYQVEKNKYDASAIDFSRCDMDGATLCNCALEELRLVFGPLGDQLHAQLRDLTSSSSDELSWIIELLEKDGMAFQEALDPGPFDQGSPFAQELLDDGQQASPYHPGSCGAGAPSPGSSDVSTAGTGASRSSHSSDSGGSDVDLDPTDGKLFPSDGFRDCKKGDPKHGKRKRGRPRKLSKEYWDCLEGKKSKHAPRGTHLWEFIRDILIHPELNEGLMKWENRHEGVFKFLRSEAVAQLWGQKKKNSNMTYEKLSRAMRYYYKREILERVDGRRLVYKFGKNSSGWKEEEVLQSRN
The method in brief: as §1

Assay [14] addresses ETV1 (Homo sapiens, UniProt P50549 1-477). A digest of the protocol:
as §1

Assay [15] addresses T11, ERF (Homo sapiens, UniProt P50548 1-548).
T11 sequence: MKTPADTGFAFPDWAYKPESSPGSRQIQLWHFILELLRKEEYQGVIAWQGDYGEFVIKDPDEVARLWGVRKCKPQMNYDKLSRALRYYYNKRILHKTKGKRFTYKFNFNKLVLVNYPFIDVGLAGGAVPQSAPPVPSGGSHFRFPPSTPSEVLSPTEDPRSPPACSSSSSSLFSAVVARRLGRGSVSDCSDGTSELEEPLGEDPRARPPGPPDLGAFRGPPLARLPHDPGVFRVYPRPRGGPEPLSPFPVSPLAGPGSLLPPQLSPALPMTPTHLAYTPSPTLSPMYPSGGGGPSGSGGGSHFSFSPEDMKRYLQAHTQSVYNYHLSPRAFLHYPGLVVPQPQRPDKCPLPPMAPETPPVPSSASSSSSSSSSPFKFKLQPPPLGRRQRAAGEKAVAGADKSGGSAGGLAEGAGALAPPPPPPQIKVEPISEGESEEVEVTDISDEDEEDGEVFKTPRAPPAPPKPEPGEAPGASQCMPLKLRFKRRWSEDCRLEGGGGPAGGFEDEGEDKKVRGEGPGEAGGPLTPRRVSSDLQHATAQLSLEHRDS
A digest of the protocol: as §1

In assay [16] the target is T12, ETV7 (Homo sapiens, UniProt Q9Y603 1-341).
T12 sequence: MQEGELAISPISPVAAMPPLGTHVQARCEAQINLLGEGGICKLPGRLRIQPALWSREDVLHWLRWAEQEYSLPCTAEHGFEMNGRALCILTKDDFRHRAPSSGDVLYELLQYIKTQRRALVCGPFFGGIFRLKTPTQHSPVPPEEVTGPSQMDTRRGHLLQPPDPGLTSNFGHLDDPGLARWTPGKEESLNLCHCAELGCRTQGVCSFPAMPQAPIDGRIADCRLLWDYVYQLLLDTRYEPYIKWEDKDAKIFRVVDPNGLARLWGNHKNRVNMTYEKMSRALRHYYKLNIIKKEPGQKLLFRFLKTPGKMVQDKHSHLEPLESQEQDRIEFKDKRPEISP
The method in brief:
as §1

For assay [17], the target named is T13, ETV3 (Homo sapiens, UniProt P41162-2 1-143).
T13 sequence: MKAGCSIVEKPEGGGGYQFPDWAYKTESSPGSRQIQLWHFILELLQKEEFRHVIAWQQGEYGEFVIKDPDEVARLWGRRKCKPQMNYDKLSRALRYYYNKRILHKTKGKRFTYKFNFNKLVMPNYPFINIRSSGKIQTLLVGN
The method in brief: as §1

The target in assay [18] is ETV6 (Homo sapiens, UniProt P41212 1-452). A digest of the protocol: as §1
Chain of ETV6 (P41212 whole entry): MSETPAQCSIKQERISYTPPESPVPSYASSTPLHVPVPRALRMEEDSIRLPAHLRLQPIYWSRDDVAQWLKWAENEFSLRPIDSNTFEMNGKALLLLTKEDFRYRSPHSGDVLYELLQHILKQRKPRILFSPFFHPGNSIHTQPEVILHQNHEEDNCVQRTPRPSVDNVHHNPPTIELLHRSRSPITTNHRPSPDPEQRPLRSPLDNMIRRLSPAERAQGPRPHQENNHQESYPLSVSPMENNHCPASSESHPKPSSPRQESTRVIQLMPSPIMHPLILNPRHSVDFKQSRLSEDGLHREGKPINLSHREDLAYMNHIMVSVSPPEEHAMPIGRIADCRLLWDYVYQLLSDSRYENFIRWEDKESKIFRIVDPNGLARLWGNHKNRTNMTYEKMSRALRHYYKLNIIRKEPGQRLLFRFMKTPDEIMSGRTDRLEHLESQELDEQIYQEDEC

Chain of SPIB (Q01892 whole entry): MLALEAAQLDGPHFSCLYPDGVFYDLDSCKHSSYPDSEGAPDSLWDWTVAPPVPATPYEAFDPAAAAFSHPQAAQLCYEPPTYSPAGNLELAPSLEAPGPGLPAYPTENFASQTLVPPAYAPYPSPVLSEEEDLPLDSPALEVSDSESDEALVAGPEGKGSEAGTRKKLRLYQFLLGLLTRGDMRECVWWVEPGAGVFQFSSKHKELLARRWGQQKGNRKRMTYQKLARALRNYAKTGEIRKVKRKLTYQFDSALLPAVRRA
Chain of ETV1 (P50549 whole entry): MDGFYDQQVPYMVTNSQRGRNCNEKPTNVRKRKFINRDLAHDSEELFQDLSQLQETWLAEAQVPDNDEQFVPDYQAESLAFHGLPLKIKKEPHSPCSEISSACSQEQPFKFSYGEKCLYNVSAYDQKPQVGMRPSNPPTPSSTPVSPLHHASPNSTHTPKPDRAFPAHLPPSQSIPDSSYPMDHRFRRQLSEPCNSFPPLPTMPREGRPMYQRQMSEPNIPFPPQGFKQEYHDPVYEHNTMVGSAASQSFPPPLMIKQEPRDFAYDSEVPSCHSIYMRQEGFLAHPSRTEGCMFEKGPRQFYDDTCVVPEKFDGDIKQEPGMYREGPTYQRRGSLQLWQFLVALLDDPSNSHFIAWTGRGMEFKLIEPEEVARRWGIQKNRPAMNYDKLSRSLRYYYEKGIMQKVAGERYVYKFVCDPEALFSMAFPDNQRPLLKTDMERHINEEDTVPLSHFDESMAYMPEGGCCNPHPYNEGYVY
Chain of ELF4 (Q99607 whole entry): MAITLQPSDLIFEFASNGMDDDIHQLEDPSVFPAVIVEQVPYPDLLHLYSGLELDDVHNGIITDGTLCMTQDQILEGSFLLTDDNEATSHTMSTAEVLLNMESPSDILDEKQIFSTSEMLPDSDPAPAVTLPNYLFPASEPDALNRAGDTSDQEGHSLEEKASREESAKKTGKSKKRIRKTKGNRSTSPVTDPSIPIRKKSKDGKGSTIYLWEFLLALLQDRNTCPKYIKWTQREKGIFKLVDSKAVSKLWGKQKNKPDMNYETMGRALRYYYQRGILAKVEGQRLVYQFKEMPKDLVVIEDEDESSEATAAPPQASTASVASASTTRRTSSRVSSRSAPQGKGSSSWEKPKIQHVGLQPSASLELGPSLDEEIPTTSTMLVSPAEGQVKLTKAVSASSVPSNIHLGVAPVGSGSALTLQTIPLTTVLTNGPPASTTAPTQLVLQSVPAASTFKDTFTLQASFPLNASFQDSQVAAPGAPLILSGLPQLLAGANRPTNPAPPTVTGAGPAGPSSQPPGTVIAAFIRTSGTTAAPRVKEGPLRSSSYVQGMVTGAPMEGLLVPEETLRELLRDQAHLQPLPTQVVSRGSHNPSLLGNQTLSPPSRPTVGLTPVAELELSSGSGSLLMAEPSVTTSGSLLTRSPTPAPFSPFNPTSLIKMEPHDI
Chain of ELF1 (P32519 whole entry): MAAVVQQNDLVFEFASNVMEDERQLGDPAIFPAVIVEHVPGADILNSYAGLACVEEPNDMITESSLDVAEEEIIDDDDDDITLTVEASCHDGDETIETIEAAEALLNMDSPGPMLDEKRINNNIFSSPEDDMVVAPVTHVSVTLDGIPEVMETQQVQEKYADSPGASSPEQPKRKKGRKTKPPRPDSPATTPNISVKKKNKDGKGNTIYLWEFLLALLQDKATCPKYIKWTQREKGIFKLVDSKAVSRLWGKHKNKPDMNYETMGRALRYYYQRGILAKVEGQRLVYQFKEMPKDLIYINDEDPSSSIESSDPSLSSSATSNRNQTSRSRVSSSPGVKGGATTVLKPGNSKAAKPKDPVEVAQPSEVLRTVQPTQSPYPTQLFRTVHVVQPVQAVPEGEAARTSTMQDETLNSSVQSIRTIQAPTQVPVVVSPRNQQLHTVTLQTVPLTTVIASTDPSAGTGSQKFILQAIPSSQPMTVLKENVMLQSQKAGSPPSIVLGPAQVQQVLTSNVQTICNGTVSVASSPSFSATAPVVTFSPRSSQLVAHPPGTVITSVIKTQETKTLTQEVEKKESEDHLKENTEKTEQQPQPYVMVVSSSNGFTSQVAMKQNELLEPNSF

As for GCACCT, the binding signal is 1.07 fold enrichment (6-mer frequency, TF over GST control) in assay [1]; 1.01 fold enrichment (6-mer frequency, TF over GST control) in [2]; 1.12 fold enrichment (6-mer frequency, TF over GST control) in assay [3]; 1.07 fold enrichment (6-mer frequency, TF over GST control) in assay [4]; 1.16 fold enrichment (6-mer frequency, TF over GST control) in [5]; 1.18 fold enrichment (6-mer frequency, TF over GST control) in [6]. Moreover, the binding signal in assay [7] was 1.13 fold enrichment (6-mer frequency, TF over GST control); in assay [8], 1.05 fold enrichment (6-mer frequency, TF over GST control); in assay [9] it was 1 fold enrichment (6-mer frequency, TF over GST control); in [10], 1.13 fold enrichment (6-mer frequency, TF over GST control); in [11], 1.16 fold enrichment (6-mer frequency, TF over GST control); in [12] it was 1.25 fold enrichment (6-mer frequency, TF over GST control). Further, the binding signal is 1.06 fold enrichment (6-mer frequency, TF over GST control) in assay [13]; 1.1 fold enrichment (6-mer frequency, TF over GST control) in assay [14]; 1.29 fold enrichment (6-mer frequency, TF over GST control) in [15]; 1.11 fold enrichment (6-mer frequency, TF over GST control) in assay [16]; 1.13 fold enrichment (6-mer frequency, TF over GST control) in [17]; 1.12 fold enrichment (6-mer frequency, TF over GST control) in assay [18].
